# Experimental data as given in PubChem BioAssay (EPA / NIEHS).
# Calls of active or inactive are those of the source. How the source made its calls: active means hit-call score of the fitted dose curve at least 0.9, where 1 is the maximum; inactive means score below 0.9.
# Read-out: CYP3A5 (gene 1577)
# Assay: LTEA_HepaRG_CYP3A5: Life Technologies and Expression Analysis (LTEA) Assay for CYP3A5 using HepaRG (AID 2283493)
# Conditions: mRNA level, 48 h; actives raise or lower the signal
# Method: LTEA_HepaRG is a cell based, multiplexed-readout assay that uses HepaRG, a human liver cell line, with measurements taken at 48 hours after chemical dosing on a 96-well plate.LTEA_HepaRG_CYP3A5 is one of 102 assay component(s) measured in the LTEA HepaRG cell culture assay. It is a marker of NR mediated metabolism.Data from the assay component LTEA_HepaRG_CYP3A5 was analyzed into 1 endpoint. This assay endpoint, LTEA_HepaRG_CYP3A5, was analyzed with bidirectional fitting relative to DMSO as the negative control and baseline of activity. Using a type of inducible reporter, measures of mRNA induction for gain or loss-of-signal activity can be used to understand regulation of transcription factor activity. To generalize the intended target to other relatable targets, this assay endpoint is annotated to the cyp intended target family, where the subfamily is xenobiotic metabolism.
# A total of 1060 chemcials from the ToxCast library were tested in eight-point concentration-response experiments. Cell culture and cytotoxicity assays were conducted at Thermo Fisher Scientific's Custom Services facility (Madison, WI). A single lot of human HepaRG cells (Thermo Fisher Scientific, Frederick, MD) was used for the cell culture experiments. 96-well format collagen type I coated plates of human HepaRG cells were prepared using established methods. Briefly, cryopreserved HepaRG cells were thawed, plated at a density of approximately 100,000 cells/well in HepaRG Thaw, Plate, and General Purpose media (HPRG770, Thermo Fisher Scientific), and incubated for 48 hours. 0.5% DMSO was selected as vehicle control to balance the requisite need of DMSO in HepaRG cultures to maintain differentiation (for example, baseline metabolism, proportions of hepatocytes vs. cholangiocytes), while enabling further hepatic receptor pathway activation (for example, PXR and CAR) in response to chemical exposure. 48 hours after plating, the culture medium was replaced with HepaRG Serum-Free Incudtion Media. Cells were exposed to each test chemical in duplicate and maintained in CO2 incubators for another 48 hours. Chemical plates were thawed to room temperature and 200x concentrations of treatment groups were prepared. 8-point conentration-reponse curves were made with the highest exposure at 100 uM, followed by half-log dilutions, all in 0.5% DMSO. Each test plate contained variouse controls, induction positive controls (1mM phenobarbital), cytotoxicity positive controls ([…] aflatoxin B1), vehicle controls (0.5% DMSO), and total lysis controls (0.5% DMSO). Cell morphology images were taken using an Essen IncuCyte FLR automated microscope, with six 96-well plates imaged in about 24 minutes. Images were captured and exported and JPEG files. Spent culture media was transfered to black-well plates for the LDH assay, and remaining media was sorted at -80 C for later use. Cells were treated with RLT buffer and frozen until shipped for gene expression analysis. Total RNA was isolated from the cell suspension in 75 uL of Buffer RLT (Qiagen, Germantown, MD 20874) by Quintiles/Expression Analysis (Durham, NC) using a custom isolation procedure. Total RNA from each plate well was transferred to a preamplification plate. Fluidigm's 96.96 Dynamic ArrayTM (Fluidigm, Amsterdam, the Netherlands) technology was used for gene expression analyses by quantitative reverse transcription polymerase chain reaction (qRT-PCR, performed by Quintiles/Expression Analysis, Durham, NC)89. Standard TaqManTM Assays (Applied Biosystems/ThermoFisher Scientific, Foster City, CA) were used to assess the expression of 93 genes selected based on their selectivity and sensitivity to important hepatic receptors known to be modulated by environmental chemicals; importance in human hepatocyte functionality; and hepatotoxicity. […]
SMILES,outcome,AC50
CCCCCOC(C)=O,inactive,–
OC[C@H]1O[C@@H]2O[C@H]3[C@H](O)[C@@H](O)[C@@H](O[C@H]4[C@H](O)[C@@H](O)[C@@H](O[C@H]5[C@H](O)[C@@H](O)[C@@H](O[C@H]6[C@H](O)[C@@H](O)[C@@H](O[C@H]7[C@H](O)[C@@H](O)[C@@H](O[C@H]1[C@H](O)[C@H]2O)O[C@@H]7CO)O[C@@H]6CO)O[C@@H]5CO)O[C@@H]4CO)O[C@@H]3CO,inactive,–
O=C1CN(N=Cc2ccc([N+](=O)[O-])o2)C(=O)N1,inactive,–
c1ccc2ncccc2c1,inactive,–
O=c1[nH]cnc2c1ncn2[C@H]1CC[C@@H](CO)O1,inactive,–
COS(C)(=O)=O,inactive,–
CCCCOC(=O)c1ccccc1,inactive,–
NC(=O)NN=Cc1ccc([N+](=O)[O-])o1,inactive,–
CCCCC(CC)C(=O)OCCOCCOCCOC(=O)C(CC)CCCC (stereo not given),inactive,–
CCc1ccc(O)c(C(C)(C)C)c1,inactive,–
CCCCN1C(=O)[C@@H]([C@H](O)C2CCCCC2)NC(=O)C12CCN(Cc1ccc(Oc3ccc(C(=O)O)cc3)cc1)CC2,–,1.9 µM (active)
OCC(CO)(CO)CO,inactive,–
CCCOc1ccc(S(=O)(=O)N2CCN(CC)CC2)cc1-c1nc2c(CC)n(Cc3ccccn3)nc2c(=O)[nH]1,inactive,–
OCCNCCO,inactive,–
CC(C)C(=O)Nc1ccc([N+](=O)[O-])c(C(F)(F)F)c1,inactive,–
NC(=O)N(O)[C@@H]1COc2cc(OCc3ccccc3)ccc21,inactive,–
CCOc1ccc2[nH]cc(C(=O)NCc3ccccc3)c(=O)c2n1,inactive,–
CCCCCCCCN(C)C,inactive,–
CCCCCCOC(=O)CC(CC(=O)OCCCCCC)(OC(=O)CCC)C(=O)OCCCCCC,inactive,–
CC(=O)c1ccccc1,inactive,–

SMILES,outcome,AC50
CCCCCCCCCC,inactive,–
NNC(=O)c1ccncc1,inactive,–
NC(=O)N1c2ccccc2C=Cc2ccccc21,inactive,–
OCc1ccccc1,inactive,–
OCCOCCOCCO,inactive,–
CNC(C)=O,inactive,–
COCc1nnc(-c2ccc[n+]([O-])c2)n1-c1c(Cl)c(Cl)cc2[nH]c(=O)c(=O)[nH]c12,inactive,–
CCCCCCCCCCCCCCCCOS(=O)(=O)O,inactive,–
CCCCCCCC/C=C\CCCCCCCC(=O)OC[C@@H](O)[C@H]1OC[C@H](O)[C@H]1O,inactive,–
C[C@@H](Oc1ccc(CNC(=O)c2cccnc2Oc2ccc3c(c2)OCO3)c(F)c1)C(=O)O,inactive,–
CCCc1ccccc1,inactive,–
CCN(CC)C(=S)SSC(=S)N(CC)CC,inactive,–
Cc1nc(-c2ccccn2)ncc1C(=O)Nn1cc(C)c2cc(F)ccc21,inactive,–
O=S1(=O)CCCO1,inactive,–
c1ccc2cc3ccccc3cc2c1,inactive,–
Cc1ncc([C@@H](CCCCCCc2ccc3c(n2)NCCC3)CC(=O)O)cn1,inactive,–
c1ccc2c(c1)-c1cccc3c1c-2cc1ccccc13,–,5.37 µM (active)
CCc1cccc(CC)c1N,inactive,–
C[C@]12C=CC(=O)C=C1CC[C@H]1[C@@H]3C[C@@H](O)[C@](O)(C(=O)CO)[C@@]3(C)C[C@H](O)[C@@]12F,inactive,–
CCn1nc(C)c2c1C(=O)NCC(c1ccc(O)cc1)=N2,inactive,–
